Records with an inconclusive call do not appear. Entries that show only a call come without a potency. The source made the active and inactive calls. Unless noted, the call rests on the fitted dose curve; in most records, active means well fitted curve in the direction sought with a large enough effect; inconclusive means small, poorly fitted or top-dose-only effect, or another doubt; inactive means no such curve, though single readings can be large; an effect the other way counts as inactive or inconclusive.
Legend:
[1] = biological target: Aldehyde dehydrogenase, mitochondrial (Homo sapiens) (UniProt P05091); assay: qHTS for Inhibitors of the Aldehyde Dehydrogenase Family (ALDH2) Confirmatory screens (AID 2061303; active means well fitted inhibition curve with a large enough effect; title and protocol of this record describe different tests; further: nearly all actives have a fitted effect of over 45% in size)
[2] = qHTS for Inhibitors of the Aldehyde Dehydrogenase Family (ALDH1A2, ALDH1A3, ALDH2, ALDH3A1) (AID 2061307); further: nearly all actives have a fitted effect of over 50% in size; on potency: test system not described further here; potency means the concentration at half of the fitted maximal effect
[3] = biological target: Aldehyde dehydrogenase, mitochondrial (Homo sapiens) (UniProt P05091); assay: qHTS for Inhibitors of the Aldehyde Dehydrogenase Family (ALDH2) Primary screen (AID 2061308); further: nearly all actives have a fitted effect of over 55% in size
[4] = biological target: Retinaldehyde dehydrogenase 3 (Homo sapiens) (UniProt P47895); assay: qHTS for Inhibitors of the Aldehyde Dehydrogenase Family (ALDH1A3) Confirmatory screens (AID 2061311); further: nearly all actives have a fitted effect of over 60% in size
[5] = biological target: Retinal dehydrogenase 2 (Homo sapiens) (UniProt O94788); assay: qHTS for Inhibitors of the Aldehyde Dehydrogenase Family (ALDH1A2) Confirmation screens (AID 2061314); further: nearly all actives have a fitted effect of over 65% in size
[6] = biological target: Retinaldehyde dehydrogenase 3 (Homo sapiens) (UniProt P47895); assay: qHTS for Inhibitors of the Aldehyde Dehydrogenase Family (ALDH1A3) Primary screen (AID 2061315)
[7] = biological target: Aldehyde dehydrogenase 1A1 (Homo sapiens) (UniProt P00352); assay: qHTS for Inhibitors of the Aldehyde Dehydrogenase Family (ALDH1A1) Confirmatory screens (AID 2061316); further: nearly all actives have a fitted effect of over 65% in size; further: potency means the concentration at half of the fitted maximal effect

Row | SMILES | Potency [1] | Potency [2] | Potency [3] | Potency [4] | Potency [5] | Potency [6] | Potency [7]
1 | COc1ccc(C2=Nn3c(nnc3-c3cc(OC)ccc3OC)SC2)c(OC)c1 | inactive | 17.9 µM (active) | inactive | inactive | inactive | inactive | 6.34 µM (active)
2 | Nc1ccc(S(=O)(=O)N2CCN(S(=O)(=O)c3c(F)cccc3F)CC2)cc1 | inactive | inactive | inactive | inactive | inactive | inactive | 
3 | Cc1ccc(OCCn2c(CCNC(=O)c3ccccc3C(F)(F)F)nc3ccccc32)cc1 | inactive | inactive | inactive | inactive | inactive | inactive | 
4 | O=C(O)c1ccc(S(=O)(=O)N[C@H](Cc2ccccc2)C(=O)O)cc1 | inactive | inactive | inactive | inactive | inactive | inactive | inactive
5 | O=[S+]([O-])(NCc1nccs1)c1ccc(Nc2nc(-c3ccccc3)cs2)cc1 | inactive | inactive | inactive | inactive | inactive | inactive | 
6 | N#Cc1ccccc1OC1=NS(=O)(=O)c2ccccc21 | inactive | inactive | inactive | inactive | inactive | inactive | inactive
7 | CCOC(=O)c1cccc(-n2cnc(/C=C3\NC(=O)N(CC(=O)O)C3=O)c2)c1 | inactive | inactive | inactive | inactive | inactive | inactive | inactive
8 | CC(=O)SCC(CC(=O)c1ccc(C)cc1)C(=O)O (stereo not given) | inactive | inactive | inactive | inactive | inactive | inactive | inactive
9 | COc1cc(F)cc(F)c1[S+](=O)([O-])N1CCN([S+](=O)([O-])c2ccc3c(c2)OCCO3)CC1 | inactive | inactive | inactive | inactive | inactive | inactive | inactive
